In article PMC7862700, “An all-to-all approach to the identification of sequence-specific readers for epigenetic DNA modifications on cytosine”:

Key:
Test in all cases: DAPPL (digital affinity profiling via proximity ligation, sequencing); 10 mM Tris-HCl pH 7.5, 50 mM NaCl, 1 mM DTT, 4% glycerol, room temperature, 30 min; GST-TFs on glutathione beads, 16-mer random dsDNA library, 0.1% formaldehyde crosslink after washing; high values mean tight binding
Conditions in all cases: protein: recombinant; tags: N-terminal GST; dsDNA, one strand shown
[1] = molecular target: T1, SPIC (Homo sapiens, UniProt Q8N5J4 1-248)
T1 sequence: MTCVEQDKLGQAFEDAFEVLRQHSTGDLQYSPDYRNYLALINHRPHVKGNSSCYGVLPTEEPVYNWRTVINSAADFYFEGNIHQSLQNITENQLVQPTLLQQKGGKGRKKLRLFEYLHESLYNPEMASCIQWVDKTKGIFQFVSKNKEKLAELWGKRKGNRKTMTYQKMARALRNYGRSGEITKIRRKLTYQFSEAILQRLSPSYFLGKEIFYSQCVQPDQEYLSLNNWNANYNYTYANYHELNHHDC
How it was run: (§1)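 Binding signal is each hexamer's read frequency for a factor divided by its frequency in the tag-only sample. The factors were GST-fused human transcription factors from yeast, captured on glutathione beads, DNA-barcoded and pooled with that sample. Pools were incubated with 200 nmole of a random double-stranded 16-mer DNA library in Tris/NaCl/DTT/glycerol buffer at room temperature for 30 min, then washed, crosslinked with 0.1% formaldehyde, proximity-ligated with BsaI/T4 ligase (1 h, 37 °C), PCR-amplified and sequenced on an Illumina NextSeq500.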

[2] = molecular target: ELF4 (Homo sapiens, UniProt Q99607 1-663)
How it was run: as §1

[3] = molecular target: T2, ELK4 (Homo sapiens, UniProt P28324-2 1-405)
T2 sequence: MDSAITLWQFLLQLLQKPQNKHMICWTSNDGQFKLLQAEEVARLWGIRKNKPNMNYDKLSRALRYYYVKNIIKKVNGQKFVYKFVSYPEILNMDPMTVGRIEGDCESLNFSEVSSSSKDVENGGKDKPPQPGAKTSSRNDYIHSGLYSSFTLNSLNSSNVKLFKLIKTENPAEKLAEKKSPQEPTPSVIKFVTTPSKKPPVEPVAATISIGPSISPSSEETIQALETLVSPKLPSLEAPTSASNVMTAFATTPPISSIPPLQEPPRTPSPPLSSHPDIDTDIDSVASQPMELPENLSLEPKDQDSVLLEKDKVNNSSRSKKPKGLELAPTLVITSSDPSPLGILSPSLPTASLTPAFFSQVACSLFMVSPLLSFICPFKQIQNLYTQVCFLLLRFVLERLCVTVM
How it was run: as §1

[4] = molecular target: T3, ETV2 (Homo sapiens, UniProt O00321 1-342)
T3 sequence: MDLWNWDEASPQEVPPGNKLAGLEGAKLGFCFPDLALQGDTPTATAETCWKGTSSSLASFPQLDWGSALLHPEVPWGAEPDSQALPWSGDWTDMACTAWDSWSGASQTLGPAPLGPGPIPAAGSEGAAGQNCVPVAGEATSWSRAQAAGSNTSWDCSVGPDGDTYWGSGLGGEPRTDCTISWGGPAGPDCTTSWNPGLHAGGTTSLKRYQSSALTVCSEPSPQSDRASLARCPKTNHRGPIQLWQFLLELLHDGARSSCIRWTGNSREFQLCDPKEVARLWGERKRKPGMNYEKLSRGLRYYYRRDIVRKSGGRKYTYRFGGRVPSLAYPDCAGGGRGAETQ
How it was run: as §1

[5] = molecular target: T4, ELF3 (Homo sapiens, UniProt P78545 1-371)
T4 sequence: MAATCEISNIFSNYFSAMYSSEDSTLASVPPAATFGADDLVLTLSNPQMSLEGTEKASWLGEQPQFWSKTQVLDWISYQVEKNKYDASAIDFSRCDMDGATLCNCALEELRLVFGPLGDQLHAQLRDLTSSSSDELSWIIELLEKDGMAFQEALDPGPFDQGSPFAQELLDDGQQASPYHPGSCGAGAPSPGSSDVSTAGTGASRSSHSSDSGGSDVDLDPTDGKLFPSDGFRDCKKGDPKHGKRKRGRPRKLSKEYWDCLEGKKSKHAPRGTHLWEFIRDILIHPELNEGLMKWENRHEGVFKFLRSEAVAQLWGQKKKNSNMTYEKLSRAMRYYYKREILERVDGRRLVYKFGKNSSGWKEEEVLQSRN
How it was run: as §1

[6] = molecular target: ETV1 (Homo sapiens, UniProt P50549 1-477)
How it was run: as §1

[7] = molecular target: T5, ERF (Homo sapiens, UniProt P50548 1-548)
T5 sequence: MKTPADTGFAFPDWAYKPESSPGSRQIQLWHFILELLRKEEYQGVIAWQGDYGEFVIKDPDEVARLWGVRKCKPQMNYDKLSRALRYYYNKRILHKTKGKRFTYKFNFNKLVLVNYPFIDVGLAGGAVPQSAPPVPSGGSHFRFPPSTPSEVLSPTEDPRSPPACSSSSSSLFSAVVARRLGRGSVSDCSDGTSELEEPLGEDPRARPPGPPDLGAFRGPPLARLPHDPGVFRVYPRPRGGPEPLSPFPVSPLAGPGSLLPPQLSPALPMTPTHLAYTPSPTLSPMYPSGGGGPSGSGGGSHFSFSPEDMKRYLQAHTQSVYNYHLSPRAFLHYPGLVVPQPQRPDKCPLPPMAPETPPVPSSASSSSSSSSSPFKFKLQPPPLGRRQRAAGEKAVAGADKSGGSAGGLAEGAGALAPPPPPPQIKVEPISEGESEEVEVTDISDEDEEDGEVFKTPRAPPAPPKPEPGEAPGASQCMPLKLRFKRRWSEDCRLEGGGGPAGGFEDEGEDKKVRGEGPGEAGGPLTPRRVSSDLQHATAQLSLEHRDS
How it was run: as §1

[8] = molecular target: T6, SPDEF (Homo sapiens, UniProt O95238 1-335)
T6 sequence: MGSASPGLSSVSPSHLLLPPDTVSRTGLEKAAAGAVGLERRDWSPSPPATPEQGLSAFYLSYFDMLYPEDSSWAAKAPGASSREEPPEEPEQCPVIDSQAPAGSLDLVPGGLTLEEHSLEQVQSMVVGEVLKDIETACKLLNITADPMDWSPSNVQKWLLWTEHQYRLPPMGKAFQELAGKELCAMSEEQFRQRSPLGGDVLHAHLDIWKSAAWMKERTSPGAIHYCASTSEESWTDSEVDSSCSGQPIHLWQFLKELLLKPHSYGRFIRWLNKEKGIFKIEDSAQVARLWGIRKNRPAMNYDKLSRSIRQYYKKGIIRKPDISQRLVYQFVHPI
How it was run: as §1

[9] = molecular target: T7, ETV7 (Homo sapiens, UniProt Q9Y603 1-341)
T7 sequence: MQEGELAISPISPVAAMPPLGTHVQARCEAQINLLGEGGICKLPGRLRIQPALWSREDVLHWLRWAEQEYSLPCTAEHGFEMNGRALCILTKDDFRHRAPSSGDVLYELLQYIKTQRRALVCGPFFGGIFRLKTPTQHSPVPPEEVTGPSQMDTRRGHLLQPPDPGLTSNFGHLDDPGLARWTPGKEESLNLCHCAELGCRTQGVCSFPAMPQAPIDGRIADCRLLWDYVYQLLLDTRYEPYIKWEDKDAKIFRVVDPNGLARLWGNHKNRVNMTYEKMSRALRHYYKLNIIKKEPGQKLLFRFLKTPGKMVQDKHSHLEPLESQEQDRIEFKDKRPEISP
How it was run: as §1

[10] = molecular target: T8, ETV3 (Homo sapiens, UniProt P41162-2 1-143)
T8 sequence: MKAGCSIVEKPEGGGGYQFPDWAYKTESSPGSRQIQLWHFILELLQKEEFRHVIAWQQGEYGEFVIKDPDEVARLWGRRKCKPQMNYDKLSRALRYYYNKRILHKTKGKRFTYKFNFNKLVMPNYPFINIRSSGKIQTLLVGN
How it was run: as §1

[11] = molecular target: ETV6 (Homo sapiens, UniProt P41212 1-452)
How it was run: as §1

Sequence of ETV1 (P50549 whole entry): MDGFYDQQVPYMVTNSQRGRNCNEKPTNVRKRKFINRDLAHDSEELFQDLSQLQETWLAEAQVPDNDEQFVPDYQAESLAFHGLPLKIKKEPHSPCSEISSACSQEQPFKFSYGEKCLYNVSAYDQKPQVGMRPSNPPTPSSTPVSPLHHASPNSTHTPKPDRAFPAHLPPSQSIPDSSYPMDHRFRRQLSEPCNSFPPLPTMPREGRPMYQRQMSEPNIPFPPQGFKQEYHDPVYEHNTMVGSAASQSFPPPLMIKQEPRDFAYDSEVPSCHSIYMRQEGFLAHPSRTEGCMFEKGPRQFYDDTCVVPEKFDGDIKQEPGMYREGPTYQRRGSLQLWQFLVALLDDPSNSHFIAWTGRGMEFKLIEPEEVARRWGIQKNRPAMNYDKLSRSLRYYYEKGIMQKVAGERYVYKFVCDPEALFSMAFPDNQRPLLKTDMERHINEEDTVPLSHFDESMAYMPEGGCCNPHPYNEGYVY
Sequence of ETV6 (P41212 whole entry): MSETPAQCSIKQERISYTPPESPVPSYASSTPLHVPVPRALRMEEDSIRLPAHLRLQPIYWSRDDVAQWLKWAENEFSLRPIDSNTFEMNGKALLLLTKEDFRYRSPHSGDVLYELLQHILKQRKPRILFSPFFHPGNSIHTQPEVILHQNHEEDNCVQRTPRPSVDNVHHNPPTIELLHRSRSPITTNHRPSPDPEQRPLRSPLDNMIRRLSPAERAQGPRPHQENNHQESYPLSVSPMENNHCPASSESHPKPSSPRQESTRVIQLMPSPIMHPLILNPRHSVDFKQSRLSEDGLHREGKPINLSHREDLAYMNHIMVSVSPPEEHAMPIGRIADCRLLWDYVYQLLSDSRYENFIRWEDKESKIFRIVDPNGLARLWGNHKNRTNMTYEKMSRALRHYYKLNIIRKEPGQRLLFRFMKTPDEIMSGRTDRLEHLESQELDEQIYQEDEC
Sequence of ELF4 (Q99607 whole entry): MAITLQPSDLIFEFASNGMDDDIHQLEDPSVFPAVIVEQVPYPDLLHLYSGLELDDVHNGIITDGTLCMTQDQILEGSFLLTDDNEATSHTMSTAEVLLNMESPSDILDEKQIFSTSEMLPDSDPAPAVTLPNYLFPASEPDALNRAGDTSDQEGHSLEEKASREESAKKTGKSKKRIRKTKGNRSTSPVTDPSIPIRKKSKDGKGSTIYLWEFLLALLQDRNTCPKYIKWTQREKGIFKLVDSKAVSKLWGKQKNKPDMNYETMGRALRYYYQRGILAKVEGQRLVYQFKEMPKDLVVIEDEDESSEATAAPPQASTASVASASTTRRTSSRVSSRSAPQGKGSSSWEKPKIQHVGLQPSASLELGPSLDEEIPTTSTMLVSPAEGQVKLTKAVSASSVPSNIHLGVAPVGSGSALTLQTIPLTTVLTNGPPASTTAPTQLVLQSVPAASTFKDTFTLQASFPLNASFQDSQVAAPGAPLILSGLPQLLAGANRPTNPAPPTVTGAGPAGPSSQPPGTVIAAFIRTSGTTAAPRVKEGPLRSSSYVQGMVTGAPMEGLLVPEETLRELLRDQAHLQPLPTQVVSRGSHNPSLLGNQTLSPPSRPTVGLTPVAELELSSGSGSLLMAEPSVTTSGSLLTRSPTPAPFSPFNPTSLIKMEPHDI

GCACCT
binding signal [1]: 1 fold enrichment (6-mer frequency, TF over GST control) | binding signal [2]: 1.13 fold enrichment (6-mer frequency, TF over GST control) | binding signal [3]: 1.16 fold enrichment (6-mer frequency, TF over GST control) | binding signal [4]: 1.25 fold enrichment (6-mer frequency, TF over GST control) | binding signal [5]: 1.06 fold enrichment (6-mer frequency, TF over GST control) | binding signal [6]: 1.1 fold enrichment (6-mer frequency, TF over GST control) | binding signal [7]: 1.29 fold enrichment (6-mer frequency, TF over GST control) | binding signal [8]: 1.09 fold enrichment (6-mer frequency, TF over GST control) | binding signal [9]: 1.11 fold enrichment (6-mer frequency, TF over GST control) | binding signal [10]: 1.13 fold enrichment (6-mer frequency, TF over GST control) | binding signal [11]: 1.12 fold enrichment (6-mer frequency, TF over GST control)
